# Measured values published in PubChem BioAssay (Tox21).
# “And” between values parts separate entries of the source, which are not always exact repeats. Equal entries are not always repeated. Records with an inconclusive call do not appear. Entries that show only a call come without a potency. Some compounds were tested as several samples or in several runs, with calls that do not always agree. The source made the active and inactive calls. Unless noted, the call rests on the fitted dose curve; in most records, active means well fitted curve in the direction sought with a large enough effect in the repeat runs; inconclusive means weak or mixed curves; inactive means no such curve, though single readings can be large; an effect the other way counts as inactive or inconclusive.
# Assays:
# [1] = qHTS assay to identify small molecule agonists of the vitamin D receptor (VDR) signaling pathway - cell viability counter screen (AID 743224); further: nearly all actives have a fitted effect of over 50% in size; further: potency means the concentration at half of the fitted maximal effect
# How it was run: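 Cells: VDR-bla, 2,000/well, settled 4 h. Treatment: compounds in DMSO, 16 h, 37C/5% CO2. Readout: CellTiter-Glo luminescence after 30 min RT.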
# [2] = qHTS assay to identify small molecule antagonists of the vitamin D receptor (VDR) signaling pathway - cell viability counter screen (AID 743225); further: nearly all actives have a fitted effect of over 50% in size
# How it was run: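 Parallel cytotoxicity test: VDR-UAS-bla HEK 293T, 3 nM (final) 1-alpha,25-dihydroxyvitamin D3 with test compound, 16 h, 37C. Endpoint is CellTiter-Glo luminescence in the same wells.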
# [3] = qHTS assay to identify small molecule agonists of the NFkB signaling pathway (AID 1159509; active means well fitted curve in the direction sought with a large enough effect in the signal ratio in the repeat runs, not every such curve was filed as active; the % refers to the signal ratio; further: series mostly up to about 61 µM)
# How it was run: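 Pathway activation was measured in ME-180 cells stably expressing beta-lactamase under NF-kB response element control. Substrate cleavage was read as the 460/530 nm emission shift after 5 hr compound incubation.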
# [4] = qHTS assay to identify small molecule agonists of the NFkB signaling pathway - cell viability counter screen (AID 1159515; calls by dose curve; further: nearly all actives have a fitted effect of over 55% in size; further: potency means the concentration at half of the fitted maximal effect)
# How it was run: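 Cells are seeded (2,000 NFkB-bla ME-180 per well), rested overnight, and dosed with DMSO-dissolved compounds for 5 hr at 37 C. Viability is then read by CellTiter-Glo luminescence after 30 min at room temperature.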
# [5] = qHTS assay to identify small molecule agonists of the endoplasmic reticulum stress response signaling pathway (AID 1159516; active means well fitted activation curve with a large enough effect in the signal ratio in the repeat runs, not every such curve was filed as active; the % refers to the signal ratio)
# How it was run: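 Cells are seeded at 1,500 per well and incubated overnight. Compounds in DMSO are added for 5 hr at 37 C, then beta-lactamase FRET substrate for 2 hr at room temperature, and fluorescence at 460 and 530 nm is measured.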
# [6] = qHTS assay to identify small molecule agonists of the endoplasmic reticulum stress response signaling pathway - cell viability counter screen (AID 1159517; calls by dose curve;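 further: HeLa cells carrying an ER stress response element beta-lactamase reporter; series mostly up to about 61 µM; nearly all actives have a fitted effect of over 50% in size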)
# How it was run: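 ESRE-bla HeLa cells (1,500/well) were plated overnight at 37 C and exposed to compounds for 5 hr. After the 2 hr beta-lactamase substrate read, CellTiter-Glo went into the same wells, and luminescence was read after 30 min at room temperature.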
# [7] = qHTS assay to identify small molecule antagonists of the retinoid-related orphan receptor gamma (ROR-gamma) signaling pathway - cell viability counter screen (AID 1159520); further: nearly all actives have a fitted effect of over 50% in size
# How it was run: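 Cytotoxicity was read from cellular ATP (CellTiter-Glo luminescence) after 16 hr at 37 C with 1 uM doxycycline induction. The inducer was added 2 hr after compound transfer to Tet-on ROR gamma CHO cells.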
# [8] = molecular target: Nuclear receptor ROR-gamma (Homo sapiens) (UniProt P51449); test: qHTS assay to identify small molecule antagonists of the retinoid-related orphan receptor gamma (ROR-gamma) signaling pathway (AID 1159521)
# How it was run: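 Decreased RORE-driven luciferase luminescence indicates antagonism. Tet-on RORγ CHO cells received compound, then 1 uM final doxycycline 2 h later; signal read after 16 h incubation.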
# [9] = qHTS assay to identify small molecule agonists of the AP-1 signaling pathway - cell viability counter screen (AID 1159525; calls by dose curve; further: nearly all actives have a fitted effect of over 55% in size; further: potency means the concentration at half of the fitted maximal effect)
# How it was run: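 Intracellular ATP by Cell Titer Glo luminescence (30 min, RT) in the same ME-180 AP-1-bla wells after the 5 h compound exposure at 37 °C. Normalised to tetra n-octyl ammonium bromide and DMSO controls.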
# [10] = qHTS assay to identify small molecule agonists of the AP-1 signaling pathway (AID 1159526; calls by dose curve)
Compound,Potency [1],Potency [2],outcome [3],Potency [4],Potency [5],Potency [6],Potency [7],Potency [8],Potency [9],outcome [10]
CCCCCCCCCCCO,inactive and 49 µM (active),inactive,inactive,inactive and 49 µM (active),inactive,inactive,inactive,inactive,inactive,inactive
O=[N+]([O-])c1ccc2c(c1)Cc1ccccc1-2,inactive,inactive,inactive,inactive,inactive,inactive,inactive,inactive,inactive,inactive
O=C(c1ccccc1)c1ccccc1O,inactive,inactive,inactive,inactive,inactive,inactive,inactive,inactive,inactive,inactive
CC(C(=O)O)c1cccc(C(=O)c2ccccc2)c1 (stereo not given),inactive,inactive,inactive,inactive,inactive,inactive,inactive,inactive,inactive,inactive
CC(C)OB(OC(C)C)OC(C)C,inactive,inactive,inactive,inactive,inactive,inactive,inactive,inactive,inactive,inactive
COc1c(Cl)c(Cl)c(Cl)c(Cl)c1Cl,inactive,inactive,inactive,inactive,inactive,inactive,inactive,inactive,inactive,inactive
Cc1ccc2c(n1)Oc1ccc(C(C)C(=O)OCC(=O)N(C)C)cc1C2 (stereo not given),inactive,inactive,inactive,inactive,inactive,inactive,inactive,inactive,inactive,inactive
Brc1cc(Oc2cc(Br)c(Br)c(Br)c2Br)c(Br)c(Br)c1Br,inactive,inactive,inactive,1.56 µM (active) and inactive,inactive,inactive,inactive,inactive,55.2 µM (active) and inactive,inactive
CC(=O)c1ccccn1,inactive,inactive,inactive,inactive,inactive,inactive,inactive,inactive,inactive,inactive
COc1ccccc1/C=C/C=O,inactive,inactive,inactive,inactive,inactive,inactive,inactive,inactive,inactive,inactive
CCC(C)CO (stereo not given),inactive,inactive,inactive,inactive,inactive,inactive,inactive,inactive,inactive,inactive
Nc1ccc(S(=O)(=O)Nc2cnc3ccccc3n2)cc1,inactive,inactive,inactive,inactive,inactive,inactive,inactive,inactive,inactive,inactive
Nc1ncnc2nc[nH]c12,inactive,inactive,inactive,inactive,inactive,inactive,inactive,inactive,inactive,inactive
OC[C@H]1O[C@@H]2O[C@H]3[C@H](O)[C@@H](O)[C@@H](O[C@H]4[C@H](O)[C@@H](O)[C@@H](O[C@H]5[C@H](O)[C@@H](O)[C@@H](O[C@H]6[C@H](O)[C@@H](O)[C@@H](O[C@H]7[C@H](O)[C@@H](O)[C@@H](O[C@H]8[C@H](O)[C@@H](O)[C@@H](O[C@H]1[C@H](O)[C@H]2O)O[C@@H]8CO)O[C@@H]7CO)O[C@@H]6CO)O[C@@H]5CO)O[C@@H]4CO)O[C@@H]3CO,inactive,inactive,inactive,inactive,inactive,inactive,inactive,inactive,inactive,inactive
CC(C)OC=O,52 µM (active) and inactive,inactive,inactive,inactive,inactive,inactive,inactive,inactive,inactive,inactive
O=C(COc1ccc(Cl)cc1)N1CCN(Cc2ccc3c(c2)OCO3)CC1,inactive,inactive,inactive,inactive,inactive,inactive,inactive,inactive,inactive,inactive
